# From the supplement of paper PMC8728848
# The entries come from a sample that favours the strongest signals as a whole.
# B1: LlpB (Pseudomonas fluorescens) (protein)
# chain: MGSSHHHHHHSSGLVPRGSHMASSGFRIILFNSANNGTAILPPRNCLVAGQYLESPSKRYKLILEADGNLRLYDNGVPIWVADSSVPYTYVDNRPNTNLVTCFYMQGSAFLVDRVGSRTWATIGDWIDGAADRAYLQVQDDGNVVVVDGVPRWARFGFTPAALPNRGVFYPDHGTGPLPSFPVWSWTF
# Legend:
# Test in all cases: glycan array binding signal (z-score within array); higher = stronger binding
# Settings in all cases: glycan notation: IUPAC condensed, linker removed
# Fuc(a1-2)Gal = target: Fuc(a1-2)Gal
# In short: (§1)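 Glycan array data were curated from 3228 arrays in the Consortium for Functional Glycomics database and kept only where the protein sequence was available. Glycan names were converted to IUPAC-condensed notation, and columns mapping to the same glycan were averaged. The binding signal is a within-array Z-score, averaged across arrays of the same protein sequence at different concentrations or buffers and across linkers. Negative Z-scores can be read as non-binding.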
# Fuc(a1-2)Gal(b1-3)GalNAc = target: Fuc(a1-2)Gal(b1-3)GalNAc
# In short: as §1
# [1] = target: Fuc(a1-2)Gal(b1-3)GlcNAc(b1-2)Man(a1-3)[Fuc(a1-2)Gal(b1-3)GlcNAc(b1-2)Man(a1-6)]Man(b1-4)GlcNAc(b1-4)[Fuc(a1-6)]GlcNAc
# In short: as §1
# [2] = target: Fuc(a1-2)Gal(b1-4)GlcNAc(b1-3)Gal(b1-4)GlcNAc(b1-3)Gal(b1-4)GlcNAc
# In short: as §1
# [3] = target: Fuc(a1-2)Gal(b1-4)GlcNAc(b1-3)[Fuc(a1-3)[Gal(b1-4)]GlcNAc(b1-6)]Gal(b1-4)Glc
# In short: as §1
# [4] = target: Fuc(a1-2)Gal(b1-4)[Fuc(a1-3)]GlcNAc(b1-3)[Neu5Ac(a2-6)Gal(b1-4)GlcNAc(b1-6)]Gal(b1-4)Glc
# In short: as §1
# [5] = target: Fuc(a1-2)[GalNAc(a1-3)]Gal(b1-4)Glc
# In short: as §1
# [6] = target: Fuc(a1-3)[Gal(b1-4)]GlcNAc(b1-3)Gal(b1-4)[Fuc(a1-3)]GlcNAc
# In short: as §1
# [7] = target: Gal(a1-3)Gal(b1-3)GlcNAc(b1-2)Man
# In short: as §1
# Gal(b1-3)GlcNAc = target: Gal(b1-3)GlcNAc
# In short: as §1
# [8] = target: Gal(b1-3)GlcNAc(b1-3)Gal(b1-4)GlcNAc
# In short: as §1
# [9] = target: Gal(b1-3)GlcNAc(b1-3)Gal(b1-4)[Fuc(a1-3)]GlcNAc
# In short: as §1
# Gal(b1-4)GlcNAc(b1-2)Man = target: Gal(b1-4)GlcNAc(b1-2)Man
# In short: as §1
# [10] = target: Gal(b1-4)GlcNAc(b1-2)Man(a1-3)[Man(a1-6)]Man(b1-4)GlcNAc(b1-4)GlcNAc
# In short: as §1
# [11] = target: Gal(b1-4)GlcNAc(b1-2)Man(a1-6)Man(b1-4)GlcNAc(b1-4)GlcNAc
# In short: as §1
# [12] = target: Gal(b1-4)GlcNAc(b1-3)Gal(b1-3)GalNAc
# In short: as §1
# [13] = target: Gal(b1-4)GlcNAc(b1-3)Gal(b1-4)GlcNAc(b1-3)Gal(b1-4)GlcNAc(b1-2)Man(a1-3)[Gal(b1-4)GlcNAc(b1-3)Gal(b1-4)GlcNAc(b1-3)Gal(b1-4)GlcNAc(b1-2)Man(a1-6)]Man(b1-4)GlcNAc(b1-4)[Fuc(a1-6)]GlcNAc
# In short: as §1
# [14] = target: Gal3S(b1-4)[Fuc(a1-3)]GlcNAc
# In short: as §1
# Gal6S(b1-4)Glc = target: Gal6S(b1-4)Glc
# In short: as §1
# [15] = target: GlcA3S(b1-3)Gal(b1-4)GlcNAc(b1-3)Gal(b1-4)Glc
# In short: as §1
# [16] = target: GlcNAc(b1-2)Man(a1-3)[GlcNAc(b1-4)][GlcNAc(b1-2)Man(a1-6)]Man(b1-4)GlcNAc(b1-4)[Fuc(a1-6)]GlcNAc
# In short: as §1
# [17] = target: GlcNAc(b1-2)[GlcNAc(b1-4)]Man(a1-3)[GlcNAc(b1-4)][GlcNAc(b1-2)[GlcNAc(b1-6)]Man(a1-6)]Man(b1-4)GlcNAc(b1-4)[Fuc(a1-6)]GlcNAc
# In short: as §1
# [18] = target: GlcNAc(b1-2)[GlcNAc(b1-6)]Man(a1-6)[GlcNAc(b1-2)Man(a1-3)]Man(b1-4)GlcNAc(b1-4)GlcNAc
# In short: as §1
# GlcNAc(b1-3)Gal(b1-4)Glc = target: GlcNAc(b1-3)Gal(b1-4)Glc
# In short: as §1
# [19] = target: GlcNAc(b1-3)Gal(b1-4)GlcNAc(b1-3)Gal(b1-4)GlcNAc(b1-2)[GlcNAc(b1-3)Gal(b1-4)GlcNAc(b1-3)Gal(b1-4)GlcNAc(b1-6)]Man(a1-6)[GlcNAc(b1-3)Gal(b1-4)GlcNAc(b1-3)Gal(b1-4)GlcNAc(b1-2)Man(a1-3)]Man(b1-4)GlcNAc(b1-4)[Fuc(a1-6)]GlcNAc
# In short: as §1
# [20] = target: GlcNAc(b1-3)Gal(b1-4)GlcNAc(b1-6)[Gal(b1-3)]GalNAc
# In short: as §1
# [21] = target: GlcNAc(b1-3)Gal(b1-4)GlcNAc(b1-6)[GlcNAc(b1-3)]Gal(b1-4)GlcNAc
# In short: as §1
# GlcNAc(b1-3)Man = target: GlcNAc(b1-3)Man
# In short: as §1
# [22] = target: GlcNAc(b1-3)[GlcNAc(b1-6)]Gal(b1-4)GlcNAc
# In short: as §1
# Kdn(a2-3)Gal(b1-4)Glc = target: Kdn(a2-3)Gal(b1-4)Glc
# In short: as §1
# MurNAc(b1-4)GlcNAc = target: MurNAc(b1-4)GlcNAc
# In short: as §1
# [23] = target: Neu5Ac(a2-3)Gal(b1-3)GalNAc(b1-4)[Neu5Ac(a2-3)]Gal(b1-4)Glc
# In short: as §1
# [24] = target: Neu5Ac(a2-3)Gal(b1-3)GalNAc(b1-4)[Neu5Ac(a2-8)Neu5Ac(a2-3)]Gal(b1-4)Glc
# In short: as §1
# [25] = target: Neu5Ac(a2-3)Gal(b1-3)GlcNAc(b1-2)Man
# In short: as §1
# [26] = target: Neu5Ac(a2-3)Gal(b1-3)[Fuc(a1-4)]GlcNAc
# In short: as §1
# Neu5Ac(a2-3)Gal(b1-4)Glc = target: Neu5Ac(a2-3)Gal(b1-4)Glc
# In short: as §1
# [27] = target: Neu5Ac(a2-3)Gal(b1-4)GlcNAc(b1-2)Man(a1-3)[Neu5Ac(a2-3)Gal(b1-4)GlcNAc(b1-2)Man(a1-6)]Man(b1-4)GlcNAc(b1-4)[Fuc(a1-6)]GlcNAc
# In short: as §1
# [28] = target: Neu5Ac(a2-3)Gal(b1-4)GlcNAc(b1-2)[Neu5Ac(a2-3)Gal(b1-4)GlcNAc(b1-4)]Man(a1-3)[GlcNAc(b1-4)][Neu5Ac(a2-3)Gal(b1-4)GlcNAc(b1-2)[Neu5Ac(a2-3)Gal(b1-4)GlcNAc(b1-6)]Man(a1-6)]Man(b1-4)GlcNAc(b1-4)GlcNAc
# In short: as §1
# [29] = target: Neu5Ac(a2-3)Gal(b1-4)GlcNAc(b1-2)[Neu5Ac(a2-3)Gal(b1-4)GlcNAc(b1-6)]Man(a1-6)[Neu5Ac(a2-3)Gal(b1-4)GlcNAc(b1-2)Man(a1-3)][GlcNAc(b1-4)]Man(b1-4)GlcNAc(b1-4)GlcNAc
# In short: as §1
# [30] = target: Neu5Ac(a2-3)Gal(b1-4)GlcNAc(b1-3)Gal(b1-4)GlcNAc(b1-3)[Neu5Ac(a2-3)Gal(b1-4)GlcNAc(b1-3)Gal(b1-4)GlcNAc(b1-6)]GalNAc
# In short: as §1
# [31] = target: Neu5Ac(a2-3)Gal(b1-4)GlcNAc(b1-3)GalNAc
# In short: as §1
# [32] = target: Neu5Ac(a2-3)Gal(b1-4)GlcNAc(b1-3)[Neu5Ac(a2-3)Gal(b1-4)GlcNAc(b1-6)]GalNAc
# In short: as §1
# [33] = target: Neu5Ac(a2-3)Gal(b1-4)[Fuc(a1-3)]GlcNAc(b1-3)GalNAc
# In short: as §1
# [34] = target: Neu5Ac(a2-6)Gal(b1-4)GlcNAc(b1-2)Man(a1-3)[Man(a1-6)]Man(b1-4)GlcNAc(b1-4)GlcNAc
# In short: as §1
# [35] = target: Neu5Ac(a2-6)Gal(b1-4)GlcNAc(b1-2)Man(a1-3)[Neu5Ac(a2-6)Gal(b1-4)GlcNAc(b1-2)Man(a1-6)]Man(b1-4)GlcNAc(b1-4)[Fuc(a1-6)]GlcNAc
# In short: as §1
# [36] = target: Neu5Ac(a2-6)Gal(b1-4)GlcNAc(b1-3)Gal(b1-4)GlcNAc(b1-2)Man(a1-3)[Neu5Ac(a2-6)Gal(b1-4)GlcNAc(b1-3)Gal(b1-4)GlcNAc(b1-2)Man(a1-6)]GalNAc
# In short: as §1
# [37] = target: Neu5Ac(a2-6)Gal(b1-4)GlcNAc(b1-3)Gal(b1-4)GlcNAc(b1-3)GalNAc
# In short: as §1
# [38] = target: Neu5Ac(a2-6)GalNAc(b1-4)GlcNAc
# In short: as §1
# [39] = target: Neu5Ac(a2-6)GlcNAc(b1-4)GlcNAc(b1-4)GlcNAc
# In short: as §1
# [40] = target: Neu5Ac(a2-8)Neu5Ac(a2-3)Gal(b1-3)GalNAc(b1-4)[Neu5Ac(a2-3)]Gal(b1-4)Glc
# In short: as §1
# [41] = target: Neu5Ac(a2-8)Neu5Ac(a2-3)Gal(b1-4)GlcNAc
# In short: as §1
# [42] = target: Neu5Ac(a2-8)Neu5Ac(a2-3)[Gal(b1-3)GalNAc(b1-4)]Gal(b1-4)Glc
# In short: as §1
# [43] = target: Neu5Ac9Ac(a2-3)Gal(b1-3)GlcNAc
# In short: as §1
# Neu5Gc(a2-3)Gal(b1-4)Glc = target: Neu5Gc(a2-3)Gal(b1-4)Glc
# In short: as §1
binder,measurement,setting,value
B1,glycan array binding signal (z-score),Fuc(a1-2)Gal,-0.044
same,glycan array binding signal (z-score),Fuc(a1-2)Gal(b1-3)GalNAc,-0.631
same,glycan array binding signal (z-score),[1],-0.114
same,glycan array binding signal (z-score),[2],2.58
same,glycan array binding signal (z-score),[3],-0.33
same,glycan array binding signal (z-score),[4],0.032
same,glycan array binding signal (z-score),[5],-0.54
same,glycan array binding signal (z-score),[6],1.4
same,glycan array binding signal (z-score),[7],0.466
same,glycan array binding signal (z-score),Gal(b1-3)GlcNAc,0.344
same,glycan array binding signal (z-score),[8],0.129
same,glycan array binding signal (z-score),[9],0.523
same,glycan array binding signal (z-score),Gal(b1-4)GlcNAc(b1-2)Man,3.72
same,glycan array binding signal (z-score),[10],0.362
same,glycan array binding signal (z-score),[11],-0.158
same,glycan array binding signal (z-score),[12],-0.092
same,glycan array binding signal (z-score),[13],2.11
same,glycan array binding signal (z-score),[14],-1.03
same,glycan array binding signal (z-score),Gal6S(b1-4)Glc,-1.15
same,glycan array binding signal (z-score),[15],-1.73
same,glycan array binding signal (z-score),[16],1.22
same,glycan array binding signal (z-score),[17],-0.095
same,glycan array binding signal (z-score),[18],0.893
same,glycan array binding signal (z-score),GlcNAc(b1-3)Gal(b1-4)Glc,-0.719
same,glycan array binding signal (z-score),[19],0.375
same,glycan array binding signal (z-score),[20],1.38
same,glycan array binding signal (z-score),[21],-0.837
same,glycan array binding signal (z-score),GlcNAc(b1-3)Man,0.669
same,glycan array binding signal (z-score),[22],-0.461
same,glycan array binding signal (z-score),Kdn(a2-3)Gal(b1-4)Glc,3.03
same,glycan array binding signal (z-score),MurNAc(b1-4)GlcNAc,2.54
same,glycan array binding signal (z-score),[23],2.9
same,glycan array binding signal (z-score),[24],-1.93
same,glycan array binding signal (z-score),[25],2.63
same,glycan array binding signal (z-score),[26],2.3
same,glycan array binding signal (z-score),Neu5Ac(a2-3)Gal(b1-4)Glc,2.98
same,glycan array binding signal (z-score),[27],-0.332
same,glycan array binding signal (z-score),[28],1.21
same,glycan array binding signal (z-score),[29],-0.505
same,glycan array binding signal (z-score),[30],-0.12
same,glycan array binding signal (z-score),[31],-0.794
same,glycan array binding signal (z-score),[32],-0.411
same,glycan array binding signal (z-score),[33],0.993
same,glycan array binding signal (z-score),[34],2.88
same,glycan array binding signal (z-score),[35],3.58
same,glycan array binding signal (z-score),[36],2.6
same,glycan array binding signal (z-score),[37],-0.312
same,glycan array binding signal (z-score),[38],-0.182
same,glycan array binding signal (z-score),[39],2.47
same,glycan array binding signal (z-score),[40],2.81
same,glycan array binding signal (z-score),[41],-1.02
same,glycan array binding signal (z-score),[42],-1.03
same,glycan array binding signal (z-score),[43],-0.008
same,glycan array binding signal (z-score),Neu5Gc(a2-3)Gal(b1-4)Glc,0.956
